# Experimental data: PubChem BioAssay AID2729 (National Center for Advancing Translational Sciences (NCATS), 2010)
# The list shows a part of the results. Records with an inconclusive call do not appear. Values without a mark were called inactive. Calls follow the shape of the dose curve; as a rule, active = well fitted inhibition curve with a large enough effect; inconclusive = small, poorly fitted or top-dose-only effect, or effect the other way; inactive = flat fitted curve, though single readings scatter.
# Assay: High Content Assay for Compounds that inhibit the Assembly of the Perinucleolar Compartment: WI-38 Cytotoxicity
# Conditions: WI-38 normal lung fibroblasts, ATPLite luminescence ATP viability, 24 h; series mostly up to 46.1 µM; activity change, negative = cytotoxicity: at the top concentration
# Text: High Content Assay for Compounds that inhibit the Assembly of the Perinucleolar Compartment
# NIH Chemical Genomics Center [NCGC]
# NIH Molecular Libraries Probe Centers Network [MLPCN]
# Assay Submitter (PI): Sui Huang, Northwestern University, Feinberg School of Medicine, Cell and Molecular Biology, Chicago, Illinois.
# The perinucleolar compartment (PNC) is a non-membrane-bound nuclear subdomain that is associated with but structurally distinct from the nucleolus. The PNC is a heritable trait, in which the number of PNCs per cell in daughter cells often mimics that of their mother cells. The PNC is heterogeneous in shape, is stable through interphase, disassembles during mitosis, and reassembles in early G1. The PNC is concentrated with newly synthesized RNA polymerase III (pol III) RNAs (MRP RNA, RNAse P H1 RNA, hY RNAs[hY1, 2, 5], Alu RNA, and SRP [7SL] RNA) and RNA binding proteins (nucleolin, PTB, CUG-BP, KSRP, Raver1, Raver2, and Rod).
# Extensive in vitro studies have shown that the PNC is unique to tumor cells and preferentially forms in tumor cells derived from solid tissues. Examination of cancer cell lines from various origins and malignant capacities has shown that PNC prevalence correlates with the malignancy of tumors and has the potential to be developed as a pan-cancer prognostic marker.
# Although the PNC is associated with a DNA locus and a handful of components have been identified, much remains to be investigated regarding the structure and function of the PNC and its mechanistic link to cancer. We have previously shown that PNC prevalence reduction is a valid strategy to identify compounds that can be used to study the structure and function of the PNC. It is necessary, however, to create a screening platform that is able to test a large number of compounds in an automated fashion. Here we report the development and robustness of an automated whole-cell phenotypic image-based screening assay that is capable of identifying such compounds.
# We conducted a followup assay to measure the effect of the lead candidates on cell health in a non-metastatic line, WI-38, by measuring ATP levels (ATPLite).
# 1. Cells at a density of 75-90% confluency in T175 flasks were harvested using 7 ml TrypLE Express cell dissociation reagent. After dissociation (5 minutes room temperature incubation) 10 ml of complete media was added to the TrypLE/cell suspension. The liquid was transferred to a 50 ml Conical tube and cells were pelleted at 1000 RPM for 5 min. Supernatant was removed and cells were resuspended to a final density of 150-200 cells/ul in complete media.
# 2. Cells were plated in 5 ul volume (2000 cells/well) into 1536 well White solid bottom plates and allowed to recover and adhere at 37 C in a humidified 5% CO2 incubator for 4 hours.
# 3. After 4 hour incubation, compound libraries (23 nl of 12.5 uM in columns 5-48) were transferred to the plates in duplicate using a 1536 well pintool. Camptothecin positive control (59 uM final) was added to column 2 and 1:3 dilutions of camptothecin was added to column 3. DMSO negative controls were present in columns 1 and 4.
# 4. After a 24 hour incubation in the 37 C incubator, all wells were treated with 3 ul of ATPLite reagent using a multidrop combi dispenser (ThermoFisher). Bubbles that formed during dispensing were removed by spinning the plates for 1 minutre at 1500 RPM on a table top centrifuge.
# 5. Luminescencent signal was detected on a Viewlux CCD based imager (PerkinElmer) with a clear filter and a 30 second integration time.
# The WI-38 normal human fetal lung fibroblast cell line was provided by Sui Huang of Northwestern University. The media and cell culture reagents were purchased from Invitrogen (Carlsbad, CA), ATPLite came from PerkinElmer.
row,SMILES,"activity change, negative = cytotoxicity [%]"
1,COC(=O)c1ccc(CSc2ccccc2C)o1,16.6
2,Cn1c2ccccc2c(=O)c2c(=O)n(Cc3ccco3)c(COc3ccccc3)nc21,-2.37
3,CCOC(=O)c1c(-c2cccc(C)c2)csc1NC(=O)c1c(-c2ccccc2)noc1C,-12.3
4,CC1(c2cccc([N+](=O)[O-])c2)CC(C)(C)N(C(=O)c2ccccc2)c2ccccc21 (stereo unspecified),7.08
5,N=c1c2c(-c3ccccc3)c(-c3ccccc3)n(Cc3ccccc3)c2ncn1CCCO,-13.3
6,COC(=O)C1=C(C)N(c2ccc(Br)cc2)C(=O)/C1=C\c1ccco1,-2.42
